Composite z-score, z-score and composite Z-score data for six molecules are collected here from PubChem BioAssay.

Active and inactive are the calls of the source.

Assay [1] has as its system Human papillomavirus type 1a protein E7 (residues 44-93). Nature of the assay: small molecules binding HPV E7 44-93 – biochemical, small-molecule microarray, residues 44-93, 635 nm fluorescence, primary screen (AID 1108).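 Further: E7 fragment applied at 1 µg/mL in TBST for 1 h at 4 C; score combines spot fluorescence with its signal to noise ratio.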 To be noted: fluorescence 635 nm, higher = more signal.
The nature of assay [2]: hepatitis C replication reporter changes, two-sided – Huh7 cells, luciferase reporter, HCV replication inhibitor project, primary screen (AID 1109).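 Further: huh7 hepatoma cells harbouring a luciferase neomycin HCV replicon reporter; luciferase luminescence as measure of HCV replicon replication; test concentration not given here.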 To be noted: Huh7 HCV replicon luciferase reporter, 48 h; higher = more signal.
Assay [3] addresses Left-right determination factor 2 (Homo sapiens) (UniProt O00292). The assay can be described thus: small molecules binding LEFTY2 protein – biochemical, small-molecule microarray, 635 nm fluorescence scan, primary screen (AID 1110). To be noted: higher = more signal.
Assay [4] concerns the target Calmodulin-1 (Homo sapiens) (UniProt P0DP23). The assay can be described thus: small molecules binding calmodulin-1 with EGTA – biochemical, small-molecule microarray, Cy5-labelled CALM1, profiling panel (AID 1111).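 Further: labelled calmodulin applied in Tris saline Tween buffer holding calcium plus EGTA and DTT.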 Particulars: Cy5-CALM1 binding fluorescence, higher = more signal.
The target is the same in assay [5]. Nature of the assay: small molecules binding Ca-loaded calmodulin-1 – biochemical, small-molecule microarray, Cy5-labelled CALM1, plus calcium, artefact control for SMM control-protein annotation, profiling panel (AID 1112).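 Further: score merges spot fluorescence with signal to noise from triplicate slides.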 Particulars: Cy5-CALM1 binding fluorescence, higher = more signal.
Assay [6] in a line: probe aWnt5a binding to arrayed compounds – biochemical, biotinylated probe, 635/667 nm fluorescence, primary screen (AID 1113).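 Further: score merges 667 nm fluorescence intensity with signal-to-noise per printed feature.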 To be noted: small-molecule microarray, higher = more signal.
Assay [7] can be described thus: probe aShh binding to arrayed compounds – biochemical, biotinylated probe, 635/667 nm fluorescence, primary screen (AID 1114).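 Further: probe is biotin-labelled aShh protein from a stem cell growth factor screen; measures binding of labelled protein to compounds printed on the slide; score merges feature fluorescence at 667 nm with signal-to-noise.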 To be noted: small-molecule microarray, higher = more signal.
A short description of assay [8]: probe aNog binding to arrayed compounds – biochemical, biotinylated probe, 635/667 nm fluorescence, primary screen (AID 1115).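 Further: probe is biotinylated aNog protein used at 0.15 µg/mL for 1 h at 4 C; z-score combines 667 nm fluorescence of each spot with its signal to noise.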 To be noted: small-molecule microarray, higher = more signal.
Assay [9] deals with Torsin-1A-interacting protein 1 (Homo sapiens) (UniProt Q5JTV8). Nature of the assay: compound microarray binding of lysate hLAP1 – cell lysate, small-molecule microarray, COS7 lysate, 635/667 nm fluorescence, primary screen (AID 1116). To be noted: 635 nm fluorescence, higher = more signal.
Assay [10] has as its target Alpha-bungarotoxin (Bungarus multicinctus) (UniProt P60615). Nature of the assay: compounds binding labelled alpha-BTX control protein – biochemical, small-molecule microarray, Alexa647 label, 635/667 nm fluorescence, artefact control for SMM control protein annotation, profiling panel (AID 1117). Particulars: alpha-BTX-A647 binding fluorescence, higher = more signal.
Assay [11] concerns the target Albumin (Bos taurus) (UniProt P02769). The assay can be described thus: compounds binding labelled BSA control protein – biochemical, small-molecule microarray, Alexa647 label, 635/667 nm fluorescence, artefact control for SMM control protein annotation, profiling panel (AID 1118).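 Further: score merges 667 nm emission intensity and signal-to-noise per printed compound spot.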 Particulars: BSA-A647 binding, fluorescence 635 nm, higher = more signal.
A short description of assay [12]: probe aXIP binding to arrayed compounds – biochemical, NeuroSMM set, 635/667 nm fluorescence, primary screen (AID 1119).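 Further: probe is the protein aXip251-270 applied at 1 µg/mL to compound-printed slides; binding of probe to printed compounds measured as 667 nm fluorescence plus signal to noise.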 Particulars: small-molecule microarray, higher = more signal, called active from +8 up or from −8 down.
Assay [13] is described as follows: probe aNOTCH3 binding on compound microarray – biochemical, small-molecule microarray, 635/667 nm fluorescence, primary screen (AID 1120).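 Further: probe is a biotin-tagged antibody raised against NOTCH3 rather than NOTCH3 protein; score merges spot fluorescence near 667 nm with spot signal to noise.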 To be noted: higher = more signal.
Assay [14] can be described thus: probe aNOTCH2 binding on compound microarray – biochemical, small-molecule microarray, 635/667 nm fluorescence, primary screen (AID 1121).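 Further: score merges feature fluorescence read at 667 nm with its signal to noise.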 Particulars: higher = more signal.
For assay [15], the target named is Carbonic anhydrase 2 (Homo sapiens) (UniProt P00918). The assay can be described thus: compounds binding carbonic anhydrase 2 – biochemical, small-molecule microarray, Alexa647-labelled CAII, profiling panel (AID 1122). Particulars: CAII-A647 binding fluorescence, higher = more signal.
A short description of assay [16]: COS7 lysate on small-molecule microarray, probe aHis, 635 nm (AID 1123).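 Further: z-score combines 667nm fluorescence intensity with signal-to-noise per printed compound spot.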 Particulars: COS7 cell lysate, fluorescence, higher = more signal.
Assay [17] in a line: probe aLAP1 signal on lysate-treated microarray – cell lysate, small-molecule microarray, COS7 lysate, primary screen (AID 1124).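 Further: lysate comes from COS7 cells expressing LAP1 and is applied at 0.3 µg/mL; score merges spot fluorescence near 667 nm with signal-to-noise over triplicate slides.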 Particulars: probe aLAP1, fluorescence, higher = more signal.
The subject of assay [18] is Sam68 (KHDRBS1). The assay can be described thus: compounds binding KHDRBS1 protein – biochemical, small-molecule microarray, 635 nm fluorescence, primary screen (AID 1125).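 Further: score merges 667 nm channel intensity with signal to noise over triplicate slides.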 To be noted: higher = more signal.
For assay [19], the system named is Chordin-like protein 2 (CHRDL2). Nature of the assay: compounds binding chordin-like 2 – biochemical, small-molecule microarray, 635 nm fluorescence, primary screen (AID 1126).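 Further: printed compound slides probed with Chrdl2 protein at 4 µg/mL for 1 h at 4 C; score merges 667 nm emission intensity with signal to noise over three replicate slides.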 To be noted: fluorescence 635 nm, higher = more signal.
The target in assay [20] is Concanavalin-A (Canavalia ensiformis) (UniProt P02866). The assay can be described thus: compounds binding concanavalin A lectin – biochemical, small-molecule microarray, Alexa647 label, 635 nm, artefact control for SMM control protein annotation, primary screen (AID 1127).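 Further: z combines 667 nm emission intensity with signal-to-noise across three replicate slides.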 Particulars: ConA-A647 binding fluorescence, higher = more signal.
Concanavalin-A (Canavalia ensiformis), sequence (P02866 whole entry, looked up): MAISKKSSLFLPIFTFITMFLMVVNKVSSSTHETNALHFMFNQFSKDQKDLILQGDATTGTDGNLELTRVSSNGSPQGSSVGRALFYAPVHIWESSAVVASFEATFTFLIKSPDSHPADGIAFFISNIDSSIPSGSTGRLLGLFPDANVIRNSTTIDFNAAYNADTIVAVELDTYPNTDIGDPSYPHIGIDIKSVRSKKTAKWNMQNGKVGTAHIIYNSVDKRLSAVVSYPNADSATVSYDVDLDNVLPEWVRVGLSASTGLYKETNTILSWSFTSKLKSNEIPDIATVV

Torsin-1A-interacting protein 1 (Homo sapiens), sequence (Q5JTV8 whole entry, looked up): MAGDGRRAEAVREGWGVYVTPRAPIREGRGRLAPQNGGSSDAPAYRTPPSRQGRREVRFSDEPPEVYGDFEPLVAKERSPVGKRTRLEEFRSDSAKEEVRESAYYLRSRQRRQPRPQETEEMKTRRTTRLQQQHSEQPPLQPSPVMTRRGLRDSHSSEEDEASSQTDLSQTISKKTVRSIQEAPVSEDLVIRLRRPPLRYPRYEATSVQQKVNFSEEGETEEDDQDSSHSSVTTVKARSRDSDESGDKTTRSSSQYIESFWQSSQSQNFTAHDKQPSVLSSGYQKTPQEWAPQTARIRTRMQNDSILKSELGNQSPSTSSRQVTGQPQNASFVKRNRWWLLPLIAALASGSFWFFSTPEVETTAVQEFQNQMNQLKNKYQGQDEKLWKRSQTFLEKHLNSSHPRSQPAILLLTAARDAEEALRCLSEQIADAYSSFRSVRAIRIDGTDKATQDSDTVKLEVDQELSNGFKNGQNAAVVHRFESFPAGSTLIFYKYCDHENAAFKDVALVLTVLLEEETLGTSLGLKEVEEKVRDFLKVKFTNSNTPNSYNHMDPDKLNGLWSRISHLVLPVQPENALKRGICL
Left-right determination factor 2 (Homo sapiens), sequence (O00292 whole entry, looked up): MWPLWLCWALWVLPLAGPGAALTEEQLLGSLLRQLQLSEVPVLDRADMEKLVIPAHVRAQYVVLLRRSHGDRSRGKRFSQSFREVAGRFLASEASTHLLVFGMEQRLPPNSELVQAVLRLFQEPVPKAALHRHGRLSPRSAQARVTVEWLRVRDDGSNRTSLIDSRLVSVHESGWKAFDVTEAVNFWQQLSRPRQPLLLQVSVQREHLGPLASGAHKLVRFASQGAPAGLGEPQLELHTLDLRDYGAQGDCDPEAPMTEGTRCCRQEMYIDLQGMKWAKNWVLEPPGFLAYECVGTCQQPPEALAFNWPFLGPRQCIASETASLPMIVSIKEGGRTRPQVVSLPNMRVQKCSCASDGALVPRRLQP
Albumin (Bos taurus), sequence (P02769 whole entry, looked up): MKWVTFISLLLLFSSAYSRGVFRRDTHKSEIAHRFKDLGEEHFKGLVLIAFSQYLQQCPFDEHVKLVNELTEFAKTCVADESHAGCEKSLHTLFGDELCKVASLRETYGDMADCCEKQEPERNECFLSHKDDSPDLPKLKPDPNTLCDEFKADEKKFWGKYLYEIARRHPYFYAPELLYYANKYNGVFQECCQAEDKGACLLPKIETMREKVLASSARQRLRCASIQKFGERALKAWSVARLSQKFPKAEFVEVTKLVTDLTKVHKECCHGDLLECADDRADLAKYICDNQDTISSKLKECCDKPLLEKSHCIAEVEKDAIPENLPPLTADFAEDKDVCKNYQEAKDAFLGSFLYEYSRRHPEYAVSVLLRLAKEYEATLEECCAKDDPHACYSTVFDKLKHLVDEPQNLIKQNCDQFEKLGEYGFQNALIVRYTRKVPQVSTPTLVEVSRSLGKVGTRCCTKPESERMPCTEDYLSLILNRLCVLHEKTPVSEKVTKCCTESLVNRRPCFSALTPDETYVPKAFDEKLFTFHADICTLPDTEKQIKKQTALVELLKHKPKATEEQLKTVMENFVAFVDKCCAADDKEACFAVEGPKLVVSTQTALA
Alpha-bungarotoxin (Bungarus multicinctus), sequence (P60615 whole entry, looked up): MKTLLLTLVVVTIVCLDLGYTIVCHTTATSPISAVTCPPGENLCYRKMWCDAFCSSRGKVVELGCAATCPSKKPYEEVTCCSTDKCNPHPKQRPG

With `COC(=O)C(CC#Cc1ccc2c(c1)[C@]1(C(=O)N2)[C@H](C(=O)O)[C@H]2C(=O)O[C@H](c3ccccc3)[C@H](c3ccccc3)N2[C@@H]1c1ccccc1OCCO)C(=O)OC`, the composite z-score is 0.851 in [1]; 0.445 in assay [3]; 1.62 in assay [4]; 0.369 in [5]; -0.001 in assay [6]; 0.108 in assay [7]. In addition, the composite z-score in assay [8] was determined as 0.767; in [9] it was 1.1; in assay [10] it was 1.79; in assay [11], 0.788; in [13] it was 0.277; in [14], 0.054. In addition, the composite z-score in assay [15] came to 0.684; in assay [16], 1.62; in [17] it was 1.11; in assay [18], 1.32; in [19], 0.364; in [20] it was 1.15. Also, the z-score in assay [2] is -2.04. Further, the composite Z-score in [12] was -0.051 (inactive).

For the molecule `COc1ccc(C(O)C2C=CC3C(=O)N(c4ccccc4)C(=O)C3N2Nc2ccc(C#N)cc2)c2ccccc12` (stereo not given), the composite z-score in assay [1] is 0.596; in assay [3], -0.199; in [4] it was 2.63; in assay [5] it was 1.07; in assay [6], 0.0388; in assay [7], -0.0709. Besides, the composite z-score in assay [8] worked out at 1.45; in assay [9], 1.83; in [10] it was 1.68; in [11] it was 1.07; in [13], 0.0248; in assay [14] it was 0.0847. Also, the composite z-score was 0.734 in [15]; 2.48 in assay [16]; 0.537 in [17]; 1.28 in assay [18]; -0.32 in [19]; 1.22 in assay [20]. Moreover, the z-score in [2] was -0.46. Moreover, the composite Z-score in [12] is 1.3 (inactive).

Take `COC1(C)CN(Cc2ccccc2Br)[C@H](/C=C/c2ccccc2)[C@H](Cc2ccccc2)O1` (stereo not given in full): the composite z-score in [1] is -0.579; in [3], -0.137; in assay [4] it was -0.0755; in assay [5], -0.412; in assay [6] it was -0.176; in assay [7] it was -0.291. Further, the composite z-score in [8] is -0.169; in assay [9], -0.631; in assay [10] it was -0.0462; in assay [11], -0.403; in assay [13], -0.236; in [14] it was -0.198. In addition, the composite z-score is 0.0397 in assay [15]; 0.203 in [16]; -0.195 in assay [17]; -0.435 in assay [18]; -0.77 in [19]; -0.0737 in [20]. Besides, the z-score in [2] was -1.58. Besides, the composite Z-score in assay [12] is 0.0873 (inactive).

Take `C=C(CCCC)/C(=C/C[C@@H](OC(=O)c1ccncc1)c1cccc(OCCO)c1)c1cnc2ccccc2c1`: the composite z-score in assay [1] was 1.3; in assay [3] it was 0.742; in assay [4] it was 0.185; in [5], -0.472; in [6] it was 0.0037; in [7] it was -0.0035. The composite z-score is -0.103 in assay [8]; 1.49 in [9]; 2.58 in [10]; 0.413 in assay [11]; 0.272 in assay [13]; -0.0495 in [14]. For the same molecule, the composite z-score in [15] was found to be 0.893; in assay [16], 1.04; in assay [17] it was 0.327; in [18], 1.16; in assay [19], 1.54; in [20], 1.1. For the same molecule, in [2], the z-score is -1.96. The composite Z-score in [12] was 0.815 (inactive).

Take `O=C1O[C@@H](c2ccccc2)[C@@H](c2ccccc2)N2[C@@H](c3ccccc3OCCO)[C@]3(C(=O)Nc4ccc(C#CC5=CCCCC5)cc43)[C@@H](C(=O)NC[C@H](O)c3ccccc3)[C@H]12`: the composite z-score is 1.35 in [1]; 0.556 in [3]; 1.08 in assay [4]; 0.0728 in assay [5]; 0.0388 in assay [6]; -0.0709 in [7]. Also, the composite z-score in assay [8] is 0.0483; in [9], 0.519; in assay [10], 1.31; in assay [11], 0.402; in assay [13], 0.0522; in assay [14] it was -0.124. In addition, the composite z-score in assay [15] is 0.211; in assay [16] it was 0.363; in assay [17], 0.182; in assay [18] it was 1.28; in [19], 0.478; in assay [20], 1.04. Moreover, the z-score in assay [2] is -3.33. In addition, the composite Z-score in assay [12] was -0.584 (inactive).

Regarding `CC(C)(C)OC(=O)CC[C@]1(C(=O)NCCN2CCOCC2)N=C(c2ccc(OCCCO)cc2)O[C@H]1c1ccccc1`, the composite z-score in assay [1] was 1.18; in [3] it was -0.103; in assay [4], 1.78; in [5] it was 0.598; in [6], -0.0203; in assay [7], -0.153. Besides, the composite z-score in assay [8] is 0.593; in assay [9], -0.299; in assay [10] it was 1.57; in assay [11] it was 0.824; in [13], 0.0636; in assay [14], -0.075. In addition, the composite z-score in assay [15] is 0.745; in [16], 2.28; in [17] it was -0.657; in assay [18], 0.218; in [19], -1.21; in assay [20] it was 1.16. This molecule registered a z-score in [2] of 0.0186. The composite Z-score in assay [12] is -0.985 (inactive).
